# High-throughput results: PubChem, several laboratories
# In the library only some 1.4% were active in any assay of this set; here they are far more common.
# GALR2 antag = GALR2 (human) receptor antagonism; O43603; GALR2-expressing cells, antagonist mode; inhibition, % at 4 µM; 140,000 compounds, 0.39% hits; AID 828; in the data active = inhibition above about 27%;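 also: cells stimulated with galanin 1-16 at roughly its EC80; 0% = agonist challenge control and 100% = basal control without agonist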
# Target sequence (O43603 whole entry, looked up): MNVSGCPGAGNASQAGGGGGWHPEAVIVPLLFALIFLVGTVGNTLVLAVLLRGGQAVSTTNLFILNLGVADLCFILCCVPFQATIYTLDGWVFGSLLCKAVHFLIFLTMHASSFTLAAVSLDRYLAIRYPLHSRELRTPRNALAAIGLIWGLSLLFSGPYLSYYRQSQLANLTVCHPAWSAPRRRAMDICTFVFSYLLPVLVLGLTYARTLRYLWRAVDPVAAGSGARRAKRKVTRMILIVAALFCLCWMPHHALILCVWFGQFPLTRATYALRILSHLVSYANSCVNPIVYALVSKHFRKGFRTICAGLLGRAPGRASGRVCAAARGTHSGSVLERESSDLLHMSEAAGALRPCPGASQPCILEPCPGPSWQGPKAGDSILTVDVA
# S1P2 ag = activates the human S1P2 receptor | O95136 | S1P2-expressing cell line, agonist reporter read-out | activation, % at 4.5 µM | 97,000 compounds, 0.46% hits; in the data active = activation above about 16%;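 also: 0% = vehicle low control and 100% = maximal reference agonist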
# GALR2 agonist = GALR2 (human) receptor agonism | O43603 | GALR2-expressing cells, agonist activation read-out | 140,000 compounds, 0.48% hits | activation, % (concentration not given with the values); in the data active = activation above about 5%, passing the limit was not always enough;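 also: 0% = vehicle buffer wells and 100% = reference agonist at full effect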
# CD11b adhes inh = blocks human CD11b/CD18 adhesion to fibrinogen | P05107+P11215 | 93,000 compounds, 0.54% hits | inhibition, % at 10 µM | K562 CD11b/CD18 adhesion to fibrinogen, ATPlite luminescence; Mn2+ added to activate the integrin;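 active = primary inhibition of 50% or more at 10 µM, then 40% or more on retest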
# Mac1 fbg enh = increases human CD11b/CD18 adhesion to fibrinogen | P05107+P11215 | activation, % at 10 µM | K562 CD11b/CD18 adhesion to fibrinogen, ATPlite luminescence | 93,000 compounds, 0.07% hits | AID 1499;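 active = 10 µM primary screen giving 50% or more activity, confirmed by 40% or more on retest at that dose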
# S1P2 antag = blocks the human S1P2 receptor; O95136; cell-based S1P2 antagonist assay, inhibition at 5 uM; inhibition, % at 5 µM; 97,000 compounds, 0.21% hits; in the data active = inhibition above about 45%;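 also: CRE beta-lactamase reporter cells expressing human S1P2 stimulated with S1P; 0% = agonist at EC80 alone and 100% = agonist plus reference antagonist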
# Starred values were filed as active, the others as inactive; . = not tested or not shown.
SMILES,GALR2 antag,S1P2 ag,GALR2 agonist,CD11b adhes inh,Mac1 fbg enh,S1P2 antag
CCNC(=S)N(Cc1ccco1)Cc1cc2cc3c(cc2[nH]c1=O)OCCO3,-6,.,1,.,.,.
COC(=O)C(NC(=O)c1ccco1)(Nc1cc(C)ccn1)C(F)(F)F (stereo not drawn),-6,4,1,.,.,-10
CCC(=NC(C)c1ccccc1)c1c(O)n(C)c(=O)n(C)c1=O (stereo not drawn),17,-6,0,71*,-5,-2
CN1c2ccccc2C(O)=C(C(=S)Nc2ccc(Cl)cc2)S1(=O)=O,8,-4,-1,52*,-6,12
O=C(O)CC(=O)Nc1ccccc1,-7,-2,-1,4,1,-10
O=C(Nc1nc(=S)ss1)c1ccc(Cl)cc1Cl,-6,-3,0,114*,-7,7
CCS(=O)(=O)N1CCC(C(=O)NCCc2ccccc2)CC1,-1,-1,-1,.,.,8
Cc1ccc(S(=O)(=O)c2c(C)nn(C(C)(C)C)c2OC(=O)c2ccc(Br)o2)cc1,-11,-5,-1,54*,-6,14
Cc1onc(-c2ccccc2Cl)c1C(=O)Nc1nnc(-c2cccc([N+](=O)[O-])c2)s1,-2,-8,-1,90*,-6,-12
CC(C)NC(=O)c1ccc2c(c1)S(=O)(=O)c1ccccc1C2=O,-14,18*,2,-2,-1,-46
CCOc1cc(C2CC(=O)NC3=C2C(=O)C(C(=O)OC)C(C)C3)cc(Br)c1O (stereo not drawn),-8,-6,-1,.,.,-5
COc1ccc(CC(=O)Nc2ccc3c(c2)CCC3)cc1OC,7,-2,-1,65*,-6,-7
O=C(N/N=C/c1ccc(-c2ccc(S(=O)(=O)Nc3ncccn3)cc2)o1)c1cc2ccccc2cc1O,-4,-3,-2,-11,53*,-26
COc1cc(C2C(C#N)=C(C)NC3=C2C(=O)c2ccccc23)cc(OC)c1OC (stereo not drawn),31*,7,-2,21,-7,-2
COC(=O)[C@H]1CCCN1C(=O)Nc1cccc(Oc2c(F)c(F)c(F)c(F)c2F)c1,8,-4,14*,.,.,2
CC(C)CNC(=O)c1cc([N+](=O)[O-])ccc1N1CCCCC1,4,.,-3,.,.,.
O=C(C1CCC(CNS(=O)(=O)c2cccc3cccnc23)CC1)N1CCc2ccccc21 (stereo not drawn),-2,-7,-1,8,2,11
COc1ccc(OC)c(N/C(=N\c2nc(C)cc(C)n2)NC(=O)c2ccco2)c1,.,.,.,-5,26,.
Clc1ccc(CSc2ncccn2)cc1,-11,-6,-1,3,-2,0
N=c1c(-c2nc3ccccc3[nH]2)cc(C(=O)c2cccs2)nn1-c1ccc(Cl)cc1,3,30*,-2,.,.,-29
N#Cc1c(N)n(CCNC(=O)c2ccccc2)c2nc3ccccc3nc12,-3,.,0,.,.,.
O=C(CSC1=NS(=O)(=O)c2ccccc21)Nc1ccccc1,10,-6,-4,72*,-6,9
CONc1nc(NC(C)(C)C)nc(OCC#N)n1,4,.,-1,.,.,.
c1ccc(N2N=C(c3cccs3)CC2c2ccco2)cc1 (stereo not drawn),0,47*,57*,3,2,-49
O=c1oc2ccc(Br)cc2cc1S(=O)(=O)c1ccc(F)cc1,11,.,-1,.,.,.
SMILES,GALR2 antag,S1P2 ag,GALR2 agonist,CD11b adhes inh,Mac1 fbg enh,S1P2 antag
COc1cc(-c2nc3n(n2)C(c2cccc(OC)c2OC)C2=C(CCCC2=O)N3)cc(OC)c1OC (stereo not drawn),-3,27*,0,.,.,-38
O=C(CSc1nnnn1C1CCCC1)NCc1ccccc1,-3,-3,-1,.,.,15
COc1ccc(N=Cc2c(O)[nH]c3ccccc23)cc1,10,-7,-2,.,.,-3
O=C(c1ccccc1F)N1CCC(N2CCCCCC2)CC1,-9,2,-1,.,.,-9
COC(=O)c1ccc(O)c(Sc2cc(C(=O)OC)ccc2O)c1,6,-8,-3,98*,-7,-7
CCOC(=O)CS(=O)(=O)c1nc(-c2ccccc2)cc(C(F)(F)F)n1,59*,-3,7,11,3,-8
CCC1=NN2C(=N)/C(=C\c3ccc(SCc4ccco4)o3)C(=O)N=C2S1,-9,-5,-2,10,-1,5
Cc1ccc(-c2nc(N/N=C/c3ccccc3[N+](=O)[O-])c3ccccc3n2)cc1,-4,-3,-2,.,.,9
N#CC1=C(N)NC(SCC(=O)c2ccc(Cl)cc2)=C(C#N)C12CCCC2,2,0,-2,64*,-8,-18
NS(=O)(=O)c1ccc(N2N=C(c3ccc(Br)cc3)CC2c2ccc(F)cc2)cc1 (stereo not drawn),-38,161*,156*,4,4,-115
CN1CCN(c2nc(-c3ccccc3)c3cc(Cl)ccc3n2)CC1,14,25*,18*,-10,1,5
CCCCN1C(=O)C(O)(CC(=O)c2ccco2)c2cc(Br)ccc21 (stereo not drawn),9,.,-1,1,-6,.
CCc1nccn1C(=O)c1cnn2c(C(F)F)cc(-c3ccccc3)nc12,-2,-8,-1,-9,-4,-5
Cc1cc(NC(=O)c2ccccc2Cl)no1,13,0,-1,.,.,15
O=C(O)CCC(=O)N1CCN(c2nc(-c3ccccc3Cl)c3cc(Br)ccc3n2)CC1,9,16*,10,.,.,-15
CCN(CC)C(=O)CCCOc1ccc(Cl)cc1Cl,1,-4,1,-4,4,6
CCS(=O)(=O)N1CCC(C(=O)NCCN2CCN(Cc3ccccc3)CC2)CC1,-1,-8,6.2*,-4,-1,-2
CC(C)CN1C(=O)c2ccc(C(=O)Nc3ccncc3)cc2C1=O,11,.,-1,82*,-3,.
Cc1nn(Cc2c(Cl)cccc2Cl)c(C)c1NC(=O)c1cnn2c(C(F)F)cc(-c3ccccc3)nc12,5,-7,0,-6,116*,-12
CCCS(=O)(=O)c1nnnn1-c1cccc(OC)c1,84*,.,-1,24,-1,.
O=C1c2cc([N+](=O)[O-])cc3cc([N+](=O)[O-])cc(c23)C(=O)N1c1ccccn1,20,.,-1,.,.,.
